SMILES strings stand for the structures. The panel holds about 83,000 compounds, 20% with a hit somewhere; the sample as a whole holds those more often.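 Assay: single dose, 48 h. Readout: percent growth (0 = no net growth; negative = cell death). Active: <10.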 The source made the active and inactive calls.

For 40 compounds, growth results are on record in PubChem BioAssay (NCI).

The subject of this assay is HL-60(TB) leukemia. Briefly: NCI-60 one-dose screen, 48 h (100 = growth as untreated, 0 = no growth, -100 = all killed). As to conditions: 10 µM unless noted.
Turning to `O=C(c1ccccc1)c1cccc(C(Br)Br)c1`, the growth is 87.6% (inactive). As for `O=S(=O)(c1ccc(N/N=C\c2ccccc2Cl)cc1)c1ccc(N/N=C/c2ccccc2Cl)cc1`, the figure is 74% (inactive). With `CCOC(=O)C1OC1c1ccccc1` (stereo not given), the growth was 97% (inactive).

As to `CC(=O)c1nn(-c2ccc(C)cc2)cc1C(=O)c1cc2c(ccc3ccccc32)oc1=O`, the growth was 104% (inactive). As for `NC(CSC(c1ccccc1)(c1ccccc1)c1ccc(Cl)cc1)C(=O)O` (stereo not given), the figure is -40.5% (active); as for `CCCS(=O)(=O)c1nc(NC2CC2)cc(-c2ccc3c(ccn3C3CC(C)(C)NC(C)(C)C3)c2)n1`, -61.7% (active); as for `Cn1cc(-c2nonc2-c2c[nH]c3ccc(F)cc23)c2cc(Br)ccc21`, 56.5% (inactive). Consider `CN1C(=O)/C(=C/c2ccc(C(=O)Nc3ncc(Cc4cccc(C(F)(F)F)c4)s3)cc2)SC1=S`, for which the growth was 43.3% (inactive).

As to `COc1c(C)c2c(c(O)c1C/C=C(\C)CCC(=O)OCCN1CCOCC1)C(=O)OC2`, the growth is 36.7% (inactive). As to `CN(C)C(=S)SCN1C(=O)c2ccc([N+](=O)[O-])cc2S1(=O)=O`, the growth is 75.3% (inactive).

As to `Cc1cccc(Oc2ccc(Nc3ncnc4ccc(NC(=O)CN(C)C)cc34)cc2Cl)c1`, the growth is -48% (active). Regarding `Cc1[nH]n(C(=O)c2ccncc2)c(=O)c1N=Nc1ccc(S(=O)(=O)Nc2ccncn2)cc1`, the growth was 91.3% (inactive). On to `CN1C(=O)C2(NN=C(c3cccc4ccccc34)S2)c2ccccc21` (stereo not given), for which the growth is 34.7% (inactive).

In the case of `O=C(/C=C/c1ccc(C(F)(F)F)cc1)c1ccc(Nc2nc(NCCO)nc(Nc3ccc(Cl)cc3)n2)cc1`, the growth was 77% (inactive). Turning to `CC(=O)Oc1ccccc1C(=O)Nc1ncc([N+](=O)[O-])s1`, the growth is -43.8% (active). For the compound `O=C(O)c1cn(C2CC2)c2cc(N3CCN(C(=O)N/N=C/c4ccccc4)CC3)c(F)cc2c1=O`, the growth is 100% (inactive).

Turning to `Cc1cccc(N2C(=O)/C(=C/C(Cl)=C/c3ccc([N+](=O)[O-])cc3)SC2=S)c1C`, the growth is -13.3% (active). As for `c1ccc2c(c1)ncn2-c1nc2ccccc2n2c1nc1ccccc12`, the growth was 102% (inactive). To `O=C1/C(=C\c2c[nH]c3ccccc23)c2ccccc2N1c1c(Cl)cccc1Cl` belongs -7.81% (active). Turning to `Cc1ccc(C(=O)Nc2ccc(CN3CCN(C)CC3)c(C(F)(F)F)c2)cc1C#Cc1cnc(N)cc1C#N`, the growth is -53.5% (active). As to `O=Nc1ccccc1N=O`, the growth is 78.3% (inactive). For the compound `COc1ccc(C2=NN(c3nc(-c4ccc(OC)cc4)c(C#N)c(=O)n3C)C(=O)CC2)cc1`, the growth was 99.5% (inactive). For `Clc1nc(Cl)c2c3c(sc2n1)CCCC3`, the growth was -14.2% (active). On to `CCCCNc1cc(C(=O)O)cc(S(N)(=O)=O)c1Oc1ccccc1`, for which the growth was 107% (inactive). For the compound `Cc1nn(-c2ccccc2)c2nc(N)c(C3=NCCO3)nc12`, the growth is 102% (inactive).

Regarding `CS(=O)(=O)c1ccc(-c2nc3cc(Cl)ccc3n2CC(=O)N/N=C/c2ccc(Cl)cc2)cc1`, the growth was 25.3% (inactive). Turning to `CN1CCN(Cc2ccc(NC(=O)c3ccc(C#Cc4c(N)ncc5ccc(F)cc45)cc3)cc2C(F)(F)F)CC1`, the growth is -10.7% (active). On to `Oc1ccc(CCCCCCc2ccc(O)cc2)cc1`, for which the growth is 100% (inactive). `NNC(=S)N1N=C(c2cc3ccccc3o2)CC1c1c[nH]c2ccccc12` (stereo not given): the growth was 21.7% (inactive). Consider `CCOc1ccccc1-n1c(CN2CCN(C(=O)COc3ccc(CNCCCCCCN4C5CCCC4CC(OC(=O)Nc4cc(C)ccc4OC)C5)cc3)CC2)nc2ccccc2c1=O` (stereo not given), for which the growth is -76% (active). As for `CCOC(=O)C1=C(C(F)(F)F)NC(=S)NC1CN1C(=O)c2ccccc2C1=O` (stereo not given), the figure is 86.7% (inactive); as for `COc1ccc(OC)c(/C=C/[C@H]2O[C@@H](C)[C@H](O)[C@@H]2O)c1`, 88.3% (inactive). On to `Oc1[nH]c2ccccc2c1/C=c1/cc2c(c(-c3ccc(F)cc3)n1)=Nc1ccccc1-2`, for which the growth was -39.1% (active). For `O=C(N/N=C\c1ccccc1O)C1CC1`, the growth was 101% (inactive).

As for `Nc1ncnc2c1N=C(c1ccc(Cl)cc1)CC(c1ccc3c(c1)OCO3)N2` (stereo not given), the growth was 90.7% (inactive).

For `Cc1ncc(-c2ccoc2)c(NC2CCCCCC2)n1`, the growth is 96.1% (inactive). With `COC(=O)c1ccc2c(c1)c1c(C)c3cnccc3c(C)c1n2C`, the growth was -2.92% (active). Consider `O=S(=O)(NCCNc1nccc(-c2c(-c3cccc(O)c3)nc3occn23)n1)c1cccc(F)c1`, for which the growth is 76.6% (inactive). Regarding `COc1ccc(OC)c(/C=C2\COc3ccc(O)c(O)c3C2=O)c1`, the growth is -11% (active).

On to `C=C(C)[C@@H]1CC[C@]2(C=O)CC[C@]3(C)[C@H](CC[C@@H]4[C@@]5(C)C/C(=C/c6cccnc6)C(=O)C(C)(C)[C@@H]5CC[C@]43C)[C@@H]12`, for which the growth is 25.9% (inactive).
